Source: PubChem BioAssay (National Center for Advancing Translational Sciences (NCATS))
Compounds with a hit are over-represented: about 4.6% of the library has one in this group of screens.
TRHR enhancer – allosteric enhancers of human TRH receptor | P34981 | TRHR cells, fluo-8 calcium fluorescence, EC20 TRH enhancement | enhancement, % at 2 µM | hit rate 0.66% among 360,000 | AID 493056; in the data active means enhancement above about 30%
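Enhancer read-out: after compound pinning and an initial kinetic agonist-mode read, an EC20 of TRH (10 nM final) was injected and fluo-8 calcium signal (Ex 480/Em 530) followed at 1 s/cycle for 100 cycles in TRHR-expressing cells.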
TRHR agonist – TRH receptor (human) agonism | activation, % at 2 µM | AID 493084 | P34981 | TRHR cells, calcium flux fluo-8, FDSS agonist mode | hit rate 0.18% among 360,000
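TRHR-expressing cells, plated overnight in medium with 10% serum, were loaded with fluo-8 calcium dye at room temperature. After a 10 s baseline, library compound was pin-added and calcium release was recorded kinetically (ex 480/em 530) as agonist response.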
D1 potentiator – enhances dopamine response at the human D1 receptor. potentiation, % at 10 µM. HEK293 TREx D1 cells, calcium flux, dopamine EC20 potentiation. P21728. hit rate 0.036% among 360,000; in the data active means potentiation above about 30%
Target sequence (P21728 whole entry, looked up): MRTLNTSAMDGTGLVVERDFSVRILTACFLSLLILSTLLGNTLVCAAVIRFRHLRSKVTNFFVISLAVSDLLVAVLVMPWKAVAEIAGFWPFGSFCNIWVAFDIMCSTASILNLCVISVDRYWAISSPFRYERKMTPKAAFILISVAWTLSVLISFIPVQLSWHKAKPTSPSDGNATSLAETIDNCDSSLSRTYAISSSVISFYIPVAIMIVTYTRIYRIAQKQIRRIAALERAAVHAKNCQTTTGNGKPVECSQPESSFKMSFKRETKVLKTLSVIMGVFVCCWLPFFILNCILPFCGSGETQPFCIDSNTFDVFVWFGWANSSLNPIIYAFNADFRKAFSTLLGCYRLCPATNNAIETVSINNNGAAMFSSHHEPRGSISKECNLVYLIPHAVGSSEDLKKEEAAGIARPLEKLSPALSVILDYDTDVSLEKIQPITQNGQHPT
D1 antag – blocks dopamine activation of the human D1 receptor | P21728 | HEK293 TREx D1 cells, calcium flux, dopamine EC80; hits give low values | activity change, negative = inhibition, % at 10 µM | hit rate 3.2% among 360,000 | AID 504652; in the data active means activity change below about -30%
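Cells carrying a force-coupled, tetracycline-inducible human D1 receptor report calcium flux. Each well gets a 10 s baseline, compound with 180 s monitoring, then an EC80 dopamine stimulus with a second 180 s kinetic read.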
D1 ag – activates the human D1 dopamine receptor; hit rate 1% among 360,000; P21728; activation, % at 2 µM; HEK293 T-REx D1 cells, calcium flux, agonist mode
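Tetracycline-induced HEK293 TREx D1 cells, force-coupled to calcium signalling, were dye-loaded with a no-wash calcium kit. Compound was pin-added after a 10 s baseline. Fluorescence was read kinetically at 1 cycle/s for 180 s, with calcium rises flagged as agonism.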
Numbers stand for hits; – = inactive; · = no result given; ! = not active in a repeat. Unless noted, no stated cut-off is given here; in the data, active means activation above about 30%; inactive means the rest.

SMILES	TRHR enhancer	TRHR agonist	D1 potentiator	D1 antag	D1 ag
CCCn1c(N)c(N2CCCCC2)c(=O)n(CC(=O)Nc2ccc(OC(F)(F)F)cc2)c1=O	–	–	–	-30.0	–
CN1\C(=C/C=C/C=C/C=[N+](C)C)C(C)(C)c2ccccc21	46.5	141.8	–	–	324.2
CCc1ccc(Nc2nnc(SCC(=O)N(C)C3CCS(=O)(=O)C3)s2)cc1 (configuration not stated)	–	–	–	-70.3	–
COC(=O)c1sccc1S(=O)(=O)N(CC(=O)NCc1ccccc1)c1ccc(C)cc1	–	–	–	–	–
CCCN(CCC)S(=O)(=O)c1ccc(NC(=O)c2cc(C(=O)OC)cc([N+](=O)[O-])c2)cc1	–	–	–	-38	–
CCN(CC)S(=O)(=O)c1ccc(C(=O)Nc2nnc(C(C)C)s2)cc1	–	–	–	-40	–
COc1ccc(Cl)cc1NC(=O)CN(C)C(=O)Cc1ccc2c(c1)CCC2	–	–	–	–	–
CCCc1cc(=O)n2[nH]c(NCc3c(Cl)cccc3Cl)nc2n1	–	–	–	–	–
Cc1c(NC(=O)c2cc(-n3cnnc3)ccc2Cl)cccc1-c1nc2ccccc2s1	–	–	–	-39	–
COCCOC(=O)c1c(NC(=O)CNc2ccc(C)c(F)c2)sc(C(N)=O)c1C	–	–	–	–	–
COC(=O)c1cc(NC(=O)Nc2ccccc2)ccc1Cl	–	–	–	-53.5	41.3
Cc1cc(NS(=O)(=O)c2cccs2)no1	–	–	–	-83	–
Cc1sc2ncn(CC(=O)Nc3ccc(F)cc3Cl)c(=O)c2c1S(=O)(=O)N1CCN(c2ncccn2)CC1	–	–	–	–	–
Cc1ccc(C)c(NC(=O)CCc2ccc(C)o2)c1	–	–	–	–	–
C=CCOc1cccc(CNCc2ccncc2)c1	–	–	–	-35	–
CCc1ccc(/C=C/C(=O)c2ccc(S(=O)(=O)N(C)C)cc2)cc1	–	–	–	-62.1	49.6
Cc1ccc(Cn2c(CNS(=O)(=O)c3cccc([N+](=O)[O-])c3)nc3cccnc32)cc1	–	–	–	–	–
Cc1ccc(CNC(=O)Cn2c3ncccc3c(=O)n2-c2ccc(C)cc2)cc1	–	–	–	-57	–
CCOc1ccc(C2C(=O)N(C3CCCCCC3)CC(=O)N2CCc2ccc(Cl)cc2)cc1OC (configuration not stated)	–	–	–	–	–
COc1ccc(C)cc1NC(=O)c1cc2c(s1)-c1ccccc1SC2	–	–	–	-32	–
COc1ccc2[nH]c3nc(SCC(=O)Nc4cccc(NC(C)=O)c4)nnc3c2c1	–	–	–	–	–
CCOc1ccc(/C=C2/SC(=O)NC2=S)cc1	–	–	–	–	–
CC(OC(=O)c1ncc(Cl)c(Cl)c1Cl)C(=O)NC1CCCCC1C (configuration not stated)	–	–	–	-32	–
O=C1/C(=C/c2ccco2)Oc2c1ccc(O)c2CN1CCCCC1	–	–	–	–	–
Clc1ccccc1OCCCCN1CCCC1	–	–	–	–	–
SMILES	TRHR enhancer	TRHR agonist	D1 potentiator	D1 antag	D1 ag
COc1ccc(N2C(=O)c3ccccc3NC2c2ccc(OC)c(Cn3cc([N+](=O)[O-])cn3)c2)cc1 (configuration not stated)	–	–	–	-38	–
COc1ccc(N2CCN(CCCNC(=O)c3ccc4nc(CCc5ccccc5)oc4c3)CC2)cc1	–	–	–	-31	35
COc1ccc(-c2cn3nc(N4CCCC(C(=O)Nc5cc(C)cc(C)c5)C4)sc3n2)cc1 (configuration not stated)	–	–	–	–	–
CC(C(=O)NCc1ccccc1F)n1ccc2cc(S(=O)(=O)N3CCCC3)ccc21 (configuration not stated)	–	–	–	–	–
O=S(=O)(Nc1cccc(S(=O)(=O)N2CCOCC2)c1)c1ccc(Cl)s1	–	–	–	–	–
CN(C)C(=O)CSc1nnc(CCCCCNC(=O)OC(C)(C)C)o1	–	–	–	–	–
O=C(CSc1ncc(-c2ccccc2)[nH]1)Nc1ccc(Cl)cc1	–	–	–	–	–
COCCNc1nc2c(S(=O)(=O)c3ccc(C)c(C)c3)nnn2c2ccc(Cl)cc12	–	–	–	-63.6	–
Nc1c(-c2nc(-c3ccccc3)cs2)c2ccccn2c1C(=O)c1ccc2c(c1)OCO2	–	–	–	–	34.9
O=C(NCCO)c1cccc(Nc2nc(-c3ccccc3)c3cc(Cl)ccc3n2)c1	31.4	–	–	–	–
COc1ccccc1C(=O)Nc1cccc(C(=O)OCc2cc(=O)n3cc(C)sc3n2)c1	–	–	–	-31	–
COc1cccc(NC(=O)Cn2cnc3c(nc4n3CCCCC4)c2=O)c1	–	–	–	–	–
COc1ccc(OCCOCCOc2ccc(C)cc2[N+](=O)[O-])cc1	–	–	–	–	–
CCOc1ccc2c(c1)NC(c1cccs1)=NC(c1ccc(F)cc1)=N2	–	–	–	–	–
CCN1CCN(Cc2c(O)ccc3c2O/C(=C\C=C\c2ccccc2OC)C3=O)CC1	–	33	–	–	112
Cc1[nH][nH]c(=O)c1C(c1c(C)[nH][nH]c1=O)c1cn(Cc2ccc(F)cc2)c2ccccc12	–	–	–	-32	–
CNC(=O)COC(=O)c1ccccc1C(=O)c1ccc(Cl)c([N+](=O)[O-])c1	–	–	–	–	–
CCOC(=O)c1[nH]c(C)c(CCC(=O)N2CCN(c3cc(Cl)ccc3C)CC2)c1C	–	–	–	–	–
CCO/C=N/c1c(C#N)c(CC#N)nn1-c1ccccc1	–	–	–	-33	–
CC(=O)Nc1cccc(NC(=O)Cc2csc(COc3cccc(C)c3)n2)c1	–	–	–	–	–
COc1ccc2[nH]cc(CCN=C(NC(=O)c3ccccc3F)Nc3nc(C)cc(C)n3)c2c1	–	–	–	–	–
O=C(/C=C/c1ccc2c(c1)OCO2)Nc1cc(S(=O)(=O)N2CCOCC2)ccc1N1CCOCC1	–	–	–	-47	–
CCOc1ccc(N=C2NC(=O)S/C2=C\c2ccc(N(C)C)cc2)cc1	–	–	–	–	81
CCn1ccc2c(OCC(=O)Nc3ccccc3C(F)(F)F)cccc2c1=O	–	–	–	·	–
COc1ccc(NC(=O)C2CCCN(S(=O)(=O)c3cccs3)C2)cc1 (configuration not stated)	–	–	–	–	–
COc1ccc(S(=O)(=O)N(CC(=O)NC(C)c2ccccc2)c2ccc(C)cc2)cc1OC (configuration not stated)	–	–	–	–	–
CNS(=O)(=O)c1cccc(C(=O)OCC(=O)c2c(N)n(C)c(=O)n(C)c2=O)c1	–	–	–	-32	–
CCOC(=O)Cc1csc(NC(=O)Cc2ccccc2[N+](=O)[O-])n1	–	–	–	–	–
CC(NCCCOc1cccc2ccccc12)c1ccccc1 (configuration not stated)	–	–	–	–	39
O=C(c1ccc2c(c1)N(Cc1ccccc1F)C(=O)c1ccccc1S2=O)N1CCN(c2ccccc2)CC1 (configuration not stated)	–	–	–	–	–
